Measured values published in PubChem BioAssay (NCATS).
Inconclusive results are not listed. The source made the active and inactive calls. Unless noted, the call rests on the fitted dose curve.

Columns and labels:
[1] = qHTS drug screen for cell cycle checkpoint inhibitors in PARPi-resistant BRCA-mutant ovarian cancer cell lines. (AID 1963452); conditions: PEO1/OlaR viability, CellTiter-Glo luminescence, 96 h, stronger effect = lower value
In short: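 PEO1, PEO4 and PEO1/OlaR ovarian cancer cells, 600 per well, exposed 96 h at 37C to a dilution series. Viability read by CellTiter-Glo luminescence, normalized to DMSO and empty wells; activity summarized as Z-AUC.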

[2] = target: Nuclear receptor subfamily 1 group I member 2 (Homo sapiens) (UniProt O75469); assay: Dual reporter qHTS for agonist of Pregnane X Receptor (hPXR) against the NCATS DSHEA and TCM libraries: Luminescence readout (AID 1920059; active means well fitted curve in the direction sought with a large enough effect; an effect the other way counts as inactive or inconclusive; further: potency means the concentration at half of the fitted maximal effect); conditions: hPXR dual reporter cells, luciferase luminescence agonist; series mostly up to 22 µM
Chain of Nuclear receptor subfamily 1 group I member 2 (Homo sapiens) (O75469 whole entry, looked up): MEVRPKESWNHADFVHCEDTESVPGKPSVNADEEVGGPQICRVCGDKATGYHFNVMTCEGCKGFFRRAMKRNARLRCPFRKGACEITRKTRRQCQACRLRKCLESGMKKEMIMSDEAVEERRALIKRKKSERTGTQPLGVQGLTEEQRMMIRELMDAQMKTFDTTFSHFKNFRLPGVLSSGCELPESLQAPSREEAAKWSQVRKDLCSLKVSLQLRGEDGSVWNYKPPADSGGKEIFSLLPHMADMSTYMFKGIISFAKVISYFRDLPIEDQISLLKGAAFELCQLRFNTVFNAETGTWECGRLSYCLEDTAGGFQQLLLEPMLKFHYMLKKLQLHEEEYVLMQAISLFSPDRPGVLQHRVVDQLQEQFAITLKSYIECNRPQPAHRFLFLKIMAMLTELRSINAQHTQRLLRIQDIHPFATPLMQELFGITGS
In short: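 hPXR-LucHepG2 cells in phenol red-free DMEM with 5% charcoal-stripped FBS, 2000 cells/well, attached 5 h, then exposed 24 h at 37C to compounds; rifampicin as positive agonist control (2.8 nM–92 uM). Luciferase luminescence read.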

[3] = target: Nuclear receptor subfamily 1 group I member 2 (Homo sapiens) (UniProt O75469); assay: Dual reporter qHTS for antagonist of Pregnane X Receptor (hPXR) against the NCATS DSHEA and TCM libraries: Luminescence Readout (AID 1920060; active means well fitted curve in the direction sought with a large enough effect; an effect the other way counts as inactive or inconclusive;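 further: HepG2 cells carrying hPXR luciferase reporter stimulated with rifampicin at 2 µM; 0% is about no effect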); conditions: hPXR dual reporter cells, luciferase luminescence, antagonist mode; series mostly up to 40 µM
In short: (§1)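 In antagonist mode, 2 uM rifampicin was added to hPXR-Luc HepG2 cells alongside test substances, incubated 24 h at 37 C; luminescence gave reporter activity, and CellTiter-Fluor fluorescence (405/540 nm) gave viability.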

[4] = Dual reporter qHTS for antagonist of Pregnane X Receptor (hPXR) against the NCATS DSHEA and TCM libraries: Fluorescence Readout (AID 1920061; active means well fitted curve in the direction sought with a large enough effect; an effect the other way counts as inactive or inconclusive; further: 0% is about no effect); conditions: PXR dual reporter cells, antagonist mode; series mostly up to 40 µM
In short: as §1

[5] = qHTS profiling for inhibitors of Plasmodium falciparum proliferation (AID 504749; active means well fitted curve in the direction sought with a large enough effect; an effect the other way counts as inactive or inconclusive;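 further: 0% = DMSO vehicle and full inhibition = artemisinin control; nearly all actives have a fitted effect of over 60% in size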); conditions: P. falciparum in erythrocytes, SYBR Green DNA, 72 h; series mostly up to 28.7 µM
In short: (§2)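 Parasite proliferation within erythrocytes, 72 h exposure. Endpoint: SYBR Green I fluorescence after overnight lysis at room temperature. Controls: 0.29 uM artemisinin, DMSO.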

3D7 = assay: as above; conditions: P. falciparum in erythrocytes, SYBR Green DNA, 72 h; series mostly up to 28.7 µM
In short: as §2

7G8 = assay: as above; conditions: P. falciparum in erythrocytes, SYBR Green DNA, 72 h; series mostly up to 28.7 µM
In short: as §2

AA1029 = assay: as above; conditions: P. falciparum in erythrocytes, SYBR Green DNA, 72 h; series mostly up to 28.7 µM
In short: as §2

AS120 = assay: as above; conditions: P. falciparum in erythrocytes, SYBR Green DNA, 72 h; series mostly up to 28.7 µM
In short: as §2

ATS189 = assay: as above; conditions: P. falciparum in erythrocytes, SYBR Green DNA, 72 h; series mostly up to 28.7 µM
In short: as §2

[6] = measured here: PEO1 parental Z-AUC

SMILES: Cc1nc(-c2cccnc2)sc1C(=O)Nc1ccccc1-c1cn2c(CN3CCOCC3)csc2n1
- Z-AUC [1]: 0.405 (inactive)
- Z-AUC [1, 6]: -0.0743
- Z-AUC ([1]; measured here: PEO4 Z-AUC): 0.19

SMILES: Cc1c(F)cc(C(=O)NC2CC2)cc1-c1ccc(C(=O)NCC(C)(C)C)cn1
- Z-AUC [1]: 0.819 (inactive)
- Z-AUC [1, 6]: 0.354
- Z-AUC ([1]; measured here: PEO4 Z-AUC): 0.681

SMILES: O=C(/C=C/C=C/c1ccc2c(c1)OCO2)N1CCCCC1
- Z-AUC [1]: 1.54 (inactive)
- Z-AUC [1, 6]: 1.2
- Z-AUC ([1]; measured here: PEO4 Z-AUC): 2.18

SMILES: N#Cc1cccc(-c2c[nH]c3ncnc(N4CCOCC4)c23)c1
- Z-AUC [1]: 0.0885 (inactive)
- Z-AUC [1, 6]: 0.762
- Z-AUC ([1]; measured here: PEO4 Z-AUC): 0.859

SMILES: Cn1cc(-c2c[nH]c3ncnc(N4CCOCC4)c23)cn1
- Z-AUC [1]: 1.31 (inactive)
- Z-AUC [1, 6]: 1.65
- Z-AUC ([1]; measured here: PEO4 Z-AUC): 1.56

SMILES: O=C(COCC(=O)N1CCN(C(c2ccccc2)c2ccccc2)CC1)Nc1ccc(Cl)cc1C(=O)O
- Z-AUC [1]: 1.8 (inactive)
- Z-AUC [1, 6]: 1.44
- Z-AUC ([1]; measured here: PEO4 Z-AUC): 1.34

SMILES: CC(=O)O[C@@H]1C[C@@H](C)[C@](O)(CCC2=CC(=O)OC2)[C@@]2(C)CCCC(C)(C)C12 (some centres not stated)
- Potency [2]: 12.6 µM (active)
- outcome [3]: inactive
- outcome [4]: inactive

SMILES: CCCCOc1nc(N)c2c(n1)N(Cc1cccc(CN3CCCC3)c1)CC(=O)N2
- Z-AUC [1]: -0.393 (inactive)
- Z-AUC [1, 6]: -0.969
- Z-AUC ([1]; measured here: PEO4 Z-AUC): -0.664

SMILES: Cc1ncc(NC(=O)c2ccc(CN3CCN(C)CC3)c(C(F)(F)F)c2)cc1Nc1nccc(-c2cccnc2)n1
- Z-AUC [1]: 0.889 (inactive)
- Z-AUC [1, 6]: -0.0515
- Z-AUC ([1]; measured here: PEO4 Z-AUC): -0.0456

SMILES: Nc1ncnc2c1C(=O)N(c1ccc(C3CCC(CC(=O)O)CC3)cc1)CCO2 (configuration not stated)
- Z-AUC [1]: 0.276 (inactive)
- Z-AUC [1, 6]: 0.0726
- Z-AUC ([1]; measured here: PEO4 Z-AUC): 0.138

SMILES: CCc1cccc2c3c([nH]c12)[C@@](CC)(CC(=O)O)OCC3
- outcome [5]: inactive
- outcome (3D7): inactive
- outcome (7G8): inactive
- outcome (AA1029): inactive
- outcome (AS120): inactive

SMILES: CCC(CC)CC1(C(=O)Nc2ccccc2SC(=O)C(C)C)CCCCC1
- Z-AUC [1]: -0.732 (inactive)
- Z-AUC [1, 6]: -0.887
- Z-AUC ([1]; measured here: PEO4 Z-AUC): -0.923

SMILES: COCCCc1sc(-c2ccccc2)nc1C(=O)Nc1ccccc1-c1nc2cc(CN3CCCC3)cnc2s1
- Z-AUC [1]: 0.0751 (inactive)
- Z-AUC [1, 6]: -0.146
- Z-AUC ([1]; measured here: PEO4 Z-AUC): 0.43

SMILES: Cc1cccc(-c2nn3c(c2-c2ccnc4ccc(C(N)=O)cc24)CCC3)n1
- Z-AUC [1]: 1.11 (inactive)
- Z-AUC [1, 6]: 0.368
- Z-AUC ([1]; measured here: PEO4 Z-AUC): 0.508

SMILES: Nc1ncnc2c1c(COc1cccc(Cl)c1)nn2C1CCOCC1
- Z-AUC [1]: -1.18 (inactive)
- Z-AUC [1, 6]: -0.772
- Z-AUC ([1]; measured here: PEO4 Z-AUC): -0.767

SMILES: CC(C)[C@](O)(c1ccc2cc(OC(F)F)c(OC(F)F)cc2c1)c1cn[nH]n1
- Z-AUC [1]: -0.262 (inactive)
- Z-AUC [1, 6]: -0.434
- Z-AUC ([1]; measured here: PEO4 Z-AUC): -0.604

SMILES: O=C1NC(=O)/C(=C/c2cccc(C(F)(F)F)c2)S1
- Z-AUC [1]: 0.536 (inactive)
- Z-AUC [1, 6]: 0.151
- Z-AUC ([1]; measured here: PEO4 Z-AUC): 0.0196

SMILES: O=C(O)CC1CCC(c2ccc(-c3ccc(Nc4ccc(C(F)(F)F)nc4)cn3)cc2)CC1 (configuration not stated)
- Z-AUC [1]: -0.639 (inactive)
- Z-AUC [1, 6]: -0.457
- Z-AUC ([1]; measured here: PEO4 Z-AUC): -0.671

SMILES: N#CN1CCC[C@@H](n2nc(-c3ccc(Oc4ccc(F)cc4F)cc3)c(C(N)=O)c2N)C1
- Z-AUC [1]: -0.296 (inactive)
- Z-AUC [1, 6]: 0.0658
- Z-AUC ([1]; measured here: PEO4 Z-AUC): 0.537

SMILES: CNc1nc(C)nc(N[C@H]2CCC[C@@H](C(=O)NCc3ccc(C#N)cc3C(F)(F)F)C2)n1
- Z-AUC [1]: -0.0725 (inactive)
- Z-AUC [1, 6]: 0.695
- Z-AUC ([1]; measured here: PEO4 Z-AUC): 1.22

SMILES: Cc1ncc(Cl)cc1NCc1ccc(C(=O)NC(CC2CCCC2)C(=O)NC2CC2)s1 (configuration not stated)
- Z-AUC [1]: -0.347 (inactive)
- Z-AUC [1, 6]: -0.204
- Z-AUC ([1]; measured here: PEO4 Z-AUC): 0.18

SMILES: CC(C)N(CCCNC(=O)Nc1ccc(C(C)(C)C)cc1)C[C@H]1O[C@@H](n2ccc3c(N)ncnc32)[C@H](O)[C@@H]1O
- Z-AUC [1]: -0.352 (inactive)
- Z-AUC [1, 6]: -0.286
- Z-AUC ([1]; measured here: PEO4 Z-AUC): -0.377

SMILES: O=C(OCC1=C[C@@H](O)[C@@H]2C=CO[C@@H](O[C@@H]3O[C@H](CO)[C@@H](O)[C@H](O)[C@H]3O)[C@H]12)c1ccc(O)cc1
- Potency [2]: inactive
- outcome [4]: inactive

SMILES: C[C@@H]1O[C@@H](O[C@@H]2\C=C/C=C\C=C/C=C\C[C@H](C)OC(=O)/C=C\[C@H]3O[C@@H]3C[C@H](O)C[C@]3(O)C[C@@H](O)[C@@H](C(=O)O)[C@H](C2)O3)[C@H](O)[C@H](N)[C@@H]1O
- Z-AUC [1]: 1.98 (inactive)
- Z-AUC [1, 6]: 1.57
- Z-AUC ([1]; measured here: PEO4 Z-AUC): 1.97

SMILES: C=C1C[C@@]2(O)O[C@@]3(C[C@H]2C(C)C)[C@@H](C)CC[C@@H]13
- Z-AUC [1]: -0.318 (inactive)
- Z-AUC [1, 6]: -0.38
- Z-AUC ([1]; measured here: PEO4 Z-AUC): -0.147

SMILES: N#Cc1ccc(C2CCCc3cncn32)cc1 (configuration not stated)
- Z-AUC [1]: 0.659 (inactive)
- Z-AUC [1, 6]: 0.67
- Z-AUC ([1]; measured here: PEO4 Z-AUC): 0.567

SMILES: Cc1noc2c1-c1ccccc1C(c1ccc(Cl)cc1)=N[C@H]2CC(N)=O
- Z-AUC [1]: -0.193 (inactive)
- Z-AUC [1, 6]: -0.00939
- Z-AUC ([1]; measured here: PEO4 Z-AUC): -0.463

SMILES: COc1cccc2c1c(O)c(C(=O)N(C)c1ccc(C(F)(F)F)cc1)c(=O)n2C
- Z-AUC [1]: 0.835 (inactive)
- Z-AUC [1, 6]: 0.409
- Z-AUC ([1]; measured here: PEO4 Z-AUC): 0.643

SMILES: CCOC(=O)C(CCc1ccccc1)NC(C)C(=O)N1Cc2ccccc2CC1C(=O)O (configuration not stated)
- outcome [5]: inactive
- outcome (3D7): inactive
- outcome (7G8): inactive
- outcome (AA1029): inactive
- outcome (AS120): inactive
- outcome (ATS189): inactive

SMILES: COc1ccc2[nH]c(S(=O)Cc3ncc(C)c(OC)c3C)nc2c1 (configuration not stated)
- Z-AUC [1]: 0.929 (inactive)
- Z-AUC [1, 6]: 1.11
- Z-AUC ([1]; measured here: PEO4 Z-AUC): 1.24

SMILES: Cc1ccccc1-n1nc(-c2c(-c3ccc(F)cc3)nn3c2NC[C@@H](CO)C3)ccc1=O
- Z-AUC [1]: 0.0215 (inactive)
- Z-AUC [1, 6]: 0.2
- Z-AUC ([1]; measured here: PEO4 Z-AUC): 0.209
